Values joined by “and” are separate entries in the source; they are usually repeats but may differ in a detail not shown here. Equal values may be shown once. Active and inactive are the calls of the source.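 How the source made its calls, unless noted: active means normalized viability below 100% at a tested concentration; inactive means the rest.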
Key:
[1] = Wnt pathway potentiators raising nuclear beta-catenin – imaging, WNT3A-conditioned medium, mouse C2C12, NPC library, primary screen (AID 1117326; in the data active means nuclear beta-catenin stimulation mostly above about 4.2%, no sharp cut-off; inactive means mostly below about 10%); conditions: stronger effect = higher value
[2] = stimulators of insulin release from INS-1E, primary screen, cell-based, 5 mM glucose, NPC library (AID 1117329;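 active means compound raises insulin release from rat beta cells at 5 mM glucose, no numeric limit stated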); conditions: rat INS-1E insulin secretion, at 10 µM, stronger effect = higher value
[3] = growth inhibition of GSK3B-pretreated HCT116 cells – cell-based, CellTiter-Glo, 0.2 to 20 µM (AID 1117336;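 active means compounds lowering colon cancer cell viability after pretreatment blocking the GSK3B kinase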); conditions: HCT116 viability after GSK3B inhibitor, at 20 µM, stronger effect = higher value
[4] = inhibition of endothelial tube formation, primary screen, imaging, VEGF stimulated, CD31 staining, tube area, NPC library (AID 1117340;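 active means compound that reduces growth-factor-driven endothelial tube area in a mixed cell culture, no cutoff stated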); conditions: VEGF-stimulated ADSC/ECFC co-culture, at 10 µM, stronger effect = higher value
[5] = GLP1 release stimulators, primary, NCI-H716, NPC library (AID 1117341;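 active means compound raises GLP1 secretion from the human gut endocrine cells, with no numeric limit stated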); conditions: NCI-H716 cells, at 10 µM, stronger effect = higher value
[6] = HCT116 colon cancer cell growth inhibition, primary screen, CellTiter-Glo luminescence, NPC library (AID 1117342;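 active means compounds that lower survival of HCT116 colon cancer cells in the luminescence readout, no numeric limit stated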); conditions: at 20 µM (top of the series)
[7] = reduced SW480 viability measured with CellTiter-Glo, NPC library, primary (AID 1117343;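 active means compounds that lower viability of the colon cancer cells in the luminescence readout, with no numeric limit stated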); conditions: CellTiter-Glo luminescence; at 20 µM (top of the series)
[8] = NPC library primary testing for decreased DLD-1 cell viability via CellTiter-Glo (AID 1117346;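 active means compounds that lower survival of DLD-1 colon cancer cells in the luminescence readout, no cutoff given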); conditions: DLD-1 viability, CellTiter-Glo luminescence; at 20 µM (top of the series)
[9] = molecular target: 6-phosphogluconate dehydrogenase, decarboxylating (Homo sapiens) (UniProt P52209); experiment: inhibition of human phosphogluconate dehydrogenase – biochemical, recombinant enzyme, NADPH absorbance, primary screen (AID 1159550;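 active means at least 20% inhibition of 6-phosphogluconate dehydrogenase activity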); conditions: recombinant 6PGD, NADPH absorbance 341 nm; at 10 µM; stronger effect = higher value
6-phosphogluconate dehydrogenase, decarboxylating (Homo sapiens), sequence (P52209 whole entry, looked up): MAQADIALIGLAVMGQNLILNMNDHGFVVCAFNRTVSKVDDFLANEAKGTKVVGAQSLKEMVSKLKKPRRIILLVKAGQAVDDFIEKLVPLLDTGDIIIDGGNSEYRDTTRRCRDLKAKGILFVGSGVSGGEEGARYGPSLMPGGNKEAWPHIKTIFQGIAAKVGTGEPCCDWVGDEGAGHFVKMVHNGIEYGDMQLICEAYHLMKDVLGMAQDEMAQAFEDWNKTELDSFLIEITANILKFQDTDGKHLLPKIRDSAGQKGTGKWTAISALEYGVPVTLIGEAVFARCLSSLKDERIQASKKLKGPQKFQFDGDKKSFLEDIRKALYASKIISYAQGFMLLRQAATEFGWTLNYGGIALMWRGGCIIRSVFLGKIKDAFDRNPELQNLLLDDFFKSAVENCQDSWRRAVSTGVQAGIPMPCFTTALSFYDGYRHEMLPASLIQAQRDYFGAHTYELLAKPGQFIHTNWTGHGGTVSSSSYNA

[10] = modulation of C. elegans fzo-1 (AID 1259413; call rule not given here;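 further: fzo-1 mutant C. elegans worms in liquid wells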); conditions: C. elegans fzo-1 modulator screen, mean read-out; stronger effect = higher value
[11] = EMT-state selective cytotoxicity in co-culture – imaging, PC-3E GFP, TEM4-18 mCherry, primary screen (AID 1345086;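 active means compounds killing one labelled cell type while sparing the other, by normalised counts and ratio limits, not self-fluorescent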;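 on all read-outs here: cells exposed to compound for 72 h before imaging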;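 on red/green cell ratio (normalised): normalised mesenchymal count divided by normalised epithelial count so high means epithelial killing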); conditions: PC-3E GFP / TEM4-18 mCherry co-culture, imaging cell counts, at 1 µM; for red/green cell ratio (normalised): actives lie on both sides, counts scaled to control wells, 1 = unselective
[12] = viability loss with induced miR-34 in A549 – imaging, A549 dox-inducible miR-34, nuclei and caspase counts, primary screen (AID 1347080;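 active means compounds whose cell count with miR-34 switched on is under 0.7 times the count with it off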); conditions: A549 miR-34 inducible, Hoechst nuclei count, 48 h
[13] = MELAS cybrid and Rieske KO viability enhancers – cell-based, MELAS cybrids, Rieske KO mouse fibroblasts, CellTiter-Glo, primary screen (AID 1508586;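 active means mean z-score across replicates of 1.96 or higher in either the MELAS or the Rieske mutant cell line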;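 further: z relative to plate mean and SD of compound and empty wells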); conditions: low glucose
[14] = molecular target: NAD(+) hydrolase SARM1 (Homo sapiens) (UniProt Q6SZW1); experiment: blocking NAD cleavage by SARM1 SAM-TIR – cell lysate, NAD-Glo luminescence (AID 1508614;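 active means compound whose remaining NAD level is above about 45 nM, limit read from the data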); conditions: SAM-TIR HEK293T lysate NADase, at 1 µM, stronger effect = higher value
NAD(+) hydrolase SARM1 (Homo sapiens), sequence (Q6SZW1 whole entry, looked up, the tested form may be a part): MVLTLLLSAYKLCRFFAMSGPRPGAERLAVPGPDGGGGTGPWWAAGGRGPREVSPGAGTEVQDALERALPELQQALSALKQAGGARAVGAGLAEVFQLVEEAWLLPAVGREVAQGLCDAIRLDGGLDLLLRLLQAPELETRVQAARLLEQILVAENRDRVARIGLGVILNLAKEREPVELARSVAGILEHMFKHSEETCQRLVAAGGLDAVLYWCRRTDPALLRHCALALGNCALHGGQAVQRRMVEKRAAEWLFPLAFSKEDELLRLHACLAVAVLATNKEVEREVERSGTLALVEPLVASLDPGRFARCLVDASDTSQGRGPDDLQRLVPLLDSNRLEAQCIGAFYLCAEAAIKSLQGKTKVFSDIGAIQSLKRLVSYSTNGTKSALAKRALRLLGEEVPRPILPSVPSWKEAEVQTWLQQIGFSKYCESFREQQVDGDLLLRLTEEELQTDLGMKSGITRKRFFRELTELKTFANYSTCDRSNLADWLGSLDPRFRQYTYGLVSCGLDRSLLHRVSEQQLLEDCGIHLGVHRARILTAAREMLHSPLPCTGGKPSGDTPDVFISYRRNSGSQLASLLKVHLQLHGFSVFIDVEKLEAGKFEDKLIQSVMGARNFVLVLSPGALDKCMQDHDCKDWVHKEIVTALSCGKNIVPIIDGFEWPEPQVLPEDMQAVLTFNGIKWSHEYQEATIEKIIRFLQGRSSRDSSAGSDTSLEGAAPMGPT

[15] = molecular target: Mitogen-activated protein kinase 7 (Homo sapiens) (UniProt Q13164); experiment: Gal4-ERK5 driven luciferase induction – cell-based, HTS, primary screen (AID 1508626;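 active means luciferase signal above three times the same-plate solvent-only control wells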;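 further: luciferase driven by Gal4-ERK5 fusion binding five Gal4 sites before minimal TATA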); conditions: HeLa Gal4-ERK5 transactivation, 18 h, at 5 µM, stronger effect = higher value
Mitogen-activated protein kinase 7 (Homo sapiens), sequence (Q13164 whole entry, looked up, the tested form may be a part): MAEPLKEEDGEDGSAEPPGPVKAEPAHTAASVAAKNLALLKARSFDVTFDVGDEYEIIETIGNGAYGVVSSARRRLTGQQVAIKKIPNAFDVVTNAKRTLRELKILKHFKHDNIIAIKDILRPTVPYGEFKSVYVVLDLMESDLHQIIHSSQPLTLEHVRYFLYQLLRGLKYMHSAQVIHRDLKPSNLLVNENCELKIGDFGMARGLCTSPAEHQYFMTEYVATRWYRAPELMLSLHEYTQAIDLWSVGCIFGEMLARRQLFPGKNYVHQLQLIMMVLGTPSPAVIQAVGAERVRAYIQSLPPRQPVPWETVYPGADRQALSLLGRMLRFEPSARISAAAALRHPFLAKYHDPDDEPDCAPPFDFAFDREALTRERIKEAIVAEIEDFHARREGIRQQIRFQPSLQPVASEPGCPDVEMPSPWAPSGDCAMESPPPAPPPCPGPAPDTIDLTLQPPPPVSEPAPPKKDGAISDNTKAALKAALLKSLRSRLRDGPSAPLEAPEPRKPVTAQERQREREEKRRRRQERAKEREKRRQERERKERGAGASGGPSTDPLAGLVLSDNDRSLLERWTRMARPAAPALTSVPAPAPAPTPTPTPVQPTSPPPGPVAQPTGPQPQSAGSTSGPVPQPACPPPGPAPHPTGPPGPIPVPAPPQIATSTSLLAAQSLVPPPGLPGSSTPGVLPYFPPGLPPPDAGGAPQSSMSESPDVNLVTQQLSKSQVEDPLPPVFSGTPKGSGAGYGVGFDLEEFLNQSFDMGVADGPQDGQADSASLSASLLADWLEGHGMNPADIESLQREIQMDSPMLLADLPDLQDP

[16] = system: F380Y; experiment: BK channel mutant inhibitors and activators – cell-based, U2OS BacMam, thallium flux, beta subunits, selectivity assay, profiling panel (AID 1259406;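 active means thallium flux through the channel raised or lowered by more than 3 SD from vehicle-only wells, actives on both sides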;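 further: initial slope of Thallos dye fluorescence rise after thallium is added; log ratio against the mean of 0.3% DMSO vehicle wells on the same plate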); conditions: U2OS BacMam BK variants, at 30 µM
[17] = system: F380Y/beta1; experiment: as above; conditions: U2OS BacMam BK variants, at 30 µM
[18] = system: F380Y/beta2Delta; experiment: as above; conditions: U2OS BacMam BK variants, at 30 µM
[19] = drug combination growth inhibition, ovarian cancer – cell-based, oncology-focused library, rucaparib conditional, profiling panel (AID 1508598); conditions: patient-derived ovarian cancer cells, CellTiter-Glo viability, 144 h, stronger effect = lower value
[20] = measured here: epithelial PC-3E GFP cell survival
[21] = measured here: mesenchymal TEM4-18 mCherry cell survival
[22] = MELAS cybrid survival, CellTiter-Glo 48 h, stronger effect = higher value
[23] = Rieske KO mouse fibroblast survival, CellTiter-Glo 72 h

NS(=O)(=O)c1cc(C2(O)NC(=O)c3ccccc32)ccc1Cl (stereo not drawn)
nuclear beta-catenin stimulation ([1]; at 10 µM): 2.1% (inactive)
nuclear beta-catenin stimulation ([1]; stimulation, at 2 µM): 6.2%
insulin secretion stimulation [2]: 0.8% (inactive)
viability decrease [3]: -12.6% (inactive)
tube area decrease [4]: 2.3% (inactive)
GLP1 secretion stimulation [5]: -2% (inactive)
inhibition of viability [6]: -5.17% (inactive)
viability decrease (inhibition) [7]: 16.8% (inactive)
viability decrease (inhibition) [8]: -4% (inactive)
inhibition [9]: 7.34% (inactive)
mean signal [10]: 251 (inactive)
red/green cell ratio (normalised) [11]: 1.08 (inactive)
normalised cell number [11, 20]: 1.2
normalised cell number [11, 21]: 1.3
fold change ([12]; stronger effect = lower value, cell number ratio, induced over uninduced): 0.98 (inactive) and 0.828 (inactive) and 0.88 (inactive)
fold change ([12]; measured here: relative caspase fold change +Dox/-Dox): 1.92 and 1.71 and 1.64
cell count ([12]; measured here: total cells with miR-34 induction, stronger effect = lower value): 11100 and 8640 and 10800
cell count ([12]; measured here: total cells without miR-34 induction): 11400 and 10400 and 12300
z-score [13, 22]: -0.366 (inactive)
z-score [13, 23]: -0.339
remaining NAD [14]: 10 nM (inactive)
luciferase signal [15]: 36 AU (inactive)
log fold change Tl+ flux [16]: -0.0172 (inactive)
log fold change Tl+ flux [17]: -0.0295 (inactive)
log fold change Tl+ flux [18]: -0.039 (inactive)

Cc1ccc(-c2cc(C(F)(F)F)nn2-c2ccc(S(N)(=O)=O)cc2)cc1
nuclear beta-catenin stimulation ([1]; at 10 µM): 8.6% (inactive)
nuclear beta-catenin stimulation ([1]; stimulation, at 2 µM): 0.5%
insulin secretion stimulation [2]: -0.6% (inactive)
viability decrease [3]: -9.9% (inactive)
tube area decrease [4]: 1.2% (inactive)
GLP1 secretion stimulation [5]: 0.7% (inactive)
inhibition of viability [6]: 49% (inactive)
viability decrease (inhibition) [7]: 66.6% (active)
viability decrease (inhibition) [8]: 50.1% (active)
inhibition [9]: 13.7% (inactive)
mean signal [10]: 242 (inactive)
red/green cell ratio (normalised) [11]: 1.22 (inactive)
normalised cell number [11, 20]: 1.08
normalised cell number [11, 21]: 1.32
z-score [13, 22]: -0.312 (inactive) and 1.24 (inactive) and 1.08 (inactive)
z-score [13, 23]: 1.13 and 1.16 and 1.29
viability ([19]; at 0.000305 µM, OCI-C5x cells, with rucaparib 10 µM, 100% = cells with rucaparib alone): 113% (inactive)
viability ([19]; at 0.000305 µM, OCI-C5x cells, without rucaparib): 107% (inactive)
viability ([19]; at 0.000305 µM, OCI-P5x cells, with rucaparib 20 µM, 100% = cells with rucaparib alone): 84.7% (active)
viability ([19]; at 0.000305 µM, OCI-P5x cells, without rucaparib): 92.4% (active)
viability ([19]; at 0.00122 µM, OCI-C5x cells, with rucaparib 10 µM, 100% = cells with rucaparib alone): 104% (inactive)
viability ([19]; at 0.00122 µM, OCI-C5x cells, without rucaparib): 111% (inactive)
viability ([19]; at 0.00122 µM, OCI-P5x cells, with rucaparib 20 µM, 100% = cells with rucaparib alone): 91.7% (active)
viability ([19]; at 0.00122 µM, OCI-P5x cells, without rucaparib): 91.9% (active)
viability ([19]; at 0.00488 µM, OCI-C5x cells, with rucaparib 10 µM, 100% = cells with rucaparib alone): 118% (inactive)
viability ([19]; at 0.00488 µM, OCI-C5x cells, without rucaparib): 107% (inactive)
viability ([19]; at 0.00488 µM, OCI-P5x cells, with rucaparib 20 µM, 100% = cells with rucaparib alone): 93.8% (active)
viability ([19]; at 0.00488 µM, OCI-P5x cells, without rucaparib): 94% (active)
viability ([19]; at 0.0195 µM, OCI-C5x cells, with rucaparib 10 µM, 100% = cells with rucaparib alone): 115% (inactive)
viability ([19]; at 0.0195 µM, OCI-C5x cells, without rucaparib): 120% (inactive)
viability ([19]; at 0.0195 µM, OCI-P5x cells, with rucaparib 20 µM, 100% = cells with rucaparib alone): 96.2% (active)
viability ([19]; at 0.0195 µM, OCI-P5x cells, without rucaparib): 88.2% (active)
viability ([19]; at 0.0781 µM, OCI-C5x cells, with rucaparib 10 µM, 100% = cells with rucaparib alone): 114% (inactive)
viability ([19]; at 0.0781 µM, OCI-C5x cells, without rucaparib): 117% (inactive)
viability ([19]; at 0.0781 µM, OCI-P5x cells, with rucaparib 20 µM, 100% = cells with rucaparib alone): 96.7% (active)
viability ([19]; at 0.0781 µM, OCI-P5x cells, without rucaparib): 94.3% (active)
viability ([19]; at 0.313 µM, OCI-C5x cells, with rucaparib 10 µM, 100% = cells with rucaparib alone): 117% (inactive)
viability ([19]; at 0.313 µM, OCI-C5x cells, without rucaparib): 110% (inactive)
viability ([19]; at 0.313 µM, OCI-P5x cells, with rucaparib 20 µM, 100% = cells with rucaparib alone): 66.1% (active)
viability ([19]; at 0.313 µM, OCI-P5x cells, without rucaparib): 56.6% (active)
viability ([19]; at 1.25 µM, OCI-C5x cells, with rucaparib 10 µM, 100% = cells with rucaparib alone): 113% (inactive)
viability ([19]; at 1.25 µM, OCI-C5x cells, without rucaparib): 124% (inactive)
viability ([19]; at 1.25 µM, OCI-P5x cells, with rucaparib 20 µM, 100% = cells with rucaparib alone): 109% (inactive)
viability ([19]; at 1.25 µM, OCI-P5x cells, without rucaparib): 105% (inactive)
viability ([19]; at 5 µM, OCI-C5x cells, with rucaparib 10 µM, 100% = cells with rucaparib alone): 122% (inactive)
viability ([19]; at 5 µM, OCI-C5x cells, without rucaparib): 131% (inactive)
viability ([19]; at 5 µM, OCI-P5x cells, with rucaparib 20 µM, 100% = cells with rucaparib alone): 109% (inactive)
viability ([19]; at 5 µM, OCI-P5x cells, without rucaparib): 105% (inactive)
remaining NAD [14]: 10 nM (inactive)
luciferase signal [15]: 28 AU (inactive)
log fold change Tl+ flux [16]: 0.057 (inactive)
log fold change Tl+ flux [17]: -0.0387 (inactive)
log fold change Tl+ flux [18]: -0.0192 (inactive)
